In the library only some 12% were active in any assay of this set; here they are far more common.
Sfp inh: inhibitors of Bacillus subtilis Sfp phosphopantetheinyl transferase; Biochemical Sfp PPTase activity, qHTS; hit rate 3.5% among 310,000; Q9F4F7; AID 1490; Potency, µM, inactives show largest response in the series, negative = inhibition, most hits filed as inhibitors;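 further: the enzyme is Sfp with the accession as filed and its product quenches rhodamine fluorescence; 0% = enzyme reaction without inhibitor and -100% = no enzyme wells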
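Reaction rates are the 30-min fluorescence difference (ex 525, em 598 nm) in wells containing 15 nM Sfp, 5 uM rhodamine-CoA and 12.5 uM BHQ-2-YbbR at pH 7.6 with 10 mM MgCl2.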
G9a inh: blocks human histone lysine methyltransferase G9a. Q96KQ7. G9a H3K9 monomethylation, AlphaScreen, 2 h. Potency, µM (doses to about 102 µM), for the others: top-dose activity, negative = inhibition, actives largely listed as inhibitors. hit rate 8.8% among 350,000. AID 504332; further: on the % scale 0 is the no-effect control and ±100 the full control effect; nearly all actives have a fitted effect of over 75% in size
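Chemiluminescent proximity detection of H3K9 monomethylation, read after 10 min bead incubation in the dark. Reaction: 20 nM G9a, 500 nM biotin-H3K9 peptide, 20 uM SAM cofactor, 2 h, room temperature, following 15 min enzyme-compound preincubation.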
TDP1 block: inhibitors of human tyrosyl-DNA phosphodiesterase TDP1; Potency, µM (top dose mostly 130 µM), for inactives: at the highest dose activity change, negative = inhibition, usual class: inhibitors; Q9NUW8; recombinant TDP1, AlphaScreen DNA substrate cleavage; AID 485290; hit rate 0.28% among 350,000; further: on the % scale 0 is the no-effect control and ±100 the full control effect; nearly all actives have a fitted effect of over 40% in size
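Compounds were preincubated with Tdp1 (1 nM final) for 15 min at room temperature before substrate (15 nM final) started a 5 min reaction; beads (10 ug/ml final) were then added for 10 min before AlphaScreen detection.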
HP1b binding inh: blocks HP1-beta chromodomain binding to methylated histone tails. AlphaScreen HP1-beta / biotin-H3K9me3 peptide binding. hit rate 0.56% among 390,000. Potency, µM (titrated, usually from 114 µM), inactives show at the highest dose activity change, negative = inhibition, most hits filed as inhibitors. AID 540317. P83916; further: nearly all actives have a fitted effect of over 70% in size
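Compound inhibition of the preformed complex between 50 nM HP1-beta and 50 nM biotinylated H3K9me3 peptide was read by AlphaScreen. Buffer was PBS pH 7.4 with 0.01% Tween-20. Incubations ran 30 min at room temperature, with 10 ug/mL donor/acceptor beads.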
JMJD2A Tudor inh: blocks the human JMJD2A Tudor domain. AID 504339. Potency, µM (highest dose often 114 µM), for the others: at the top dose activity change, negative = inhibition, actives largely listed as inhibitors. hit rate 4.4% among 390,000. AlphaScreen JMJD2A-Tudor / H3K4me3 peptide binding. O75164; further: on the % scale 0 is the no-effect control and ±100 the full control effect; nearly all actives have a fitted effect of over 50% in size
BAZ2B inh: blocks human BAZ2B | Q9UIF8 | AlphaScreen BAZ2B-H3K14Ac peptide displacement | Potency, µM (doses to about 114 µM), for inactives: top-dose activity change, negative = inhibition, most hits filed as inhibitors | hit rate 4.4% among 360,000 | AID 504333; further: on the % scale 0 is the no-effect control and ±100 the full control effect; nearly all actives have a fitted effect of over 60% in size
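Complex of BAZ2B and biotin-H3K14Ac (50 nM apiece) forms over 30 min at RT, then faces library compounds up to 110 uM for another 30 min; AlphaScreen beads added, 20 min dark incubation, luminescence read.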
* = called active by the depositor; ? = inconclusive; / = no result given; ! = not confirmed by another sample; [ ] = dose if it differs, or a comment. The call rests on the fitted dose curve; in most records, active means well fitted curve in the direction sought with a large enough effect; inconclusive means small, poorly fitted or top-dose-only effect, or another doubt; inactive means no such curve, though single readings can be large; an effect the other way counts as inactive or inconclusive. Potency means the concentration at half of the fitted maximal effect.

SMILES	Sfp inh	G9a inh	TDP1 block	HP1b binding inh	JMJD2A Tudor inh	BAZ2B inh
CCOc1ccc(-n2c(Cc3cc(=O)[nH]c(=O)[nH]3)nnc2SC(C)C)cc1	5%	-8%[59 µM]	-3%	21%	-21%	2%
Cc1nc(NC(=S)NC(=O)c2cccs2)sc1C(=O)N(C)C	50µM*	?	1%	18%	-35%	-17%
O=C(CSc1n[nH]c(=O)[nH]c1=O)Nc1ccc2c(c1)C(=O)c1ccccc1C2=O	-17%	/	/	11µM*	?	50µM*
CCCCCCCCC(=O)N/N=C/c1ccccn1	-7%	4%	-2%	13%	-30%	-5%
CCc1noc(-c2ccc(NCc3ccccc3)c([N+](=O)[O-])c2)n1	/	-20%[59 µM]	6%	23%	-12%	-6%
CN(C)c1c(-c2ccccc2)cc(-c2ccccc2)[nH]c1=O	-19%	35µM*	/	/	/	-8%
Cc1cc2c(cc1C)N(C(=O)CCl)CCN2C(=O)CCl	/	/	/	30%	40µM*	/
COc1cccc(C(=O)N2CCN(C3CCCCC3)CC2)c1	-42%	/	/	-24%	11µM*	?
O=C(Nc1ccc(F)cc1)Nc1csc2ccccc12	?	?	/	29%	-10%	0%
N[C@](CC1c2ccccc2Oc2ccccc21)(C(=O)O)[C@@H]1C[C@@H]1C(=O)O	-5%	/	-6%[56.1 µM]	/	/	/
CC(=O)c1ccc(NC(=S)NCC(c2ccco2)N2CCCC2)cc1 (centres undefined)	9%	50µM*	6%	25%	-22%	-23%
N#C/C(=C\c1ccc(N2CCOCC2)o1)C(=O)NC1CCCCC1	45µM*	/	2%	33%	-8%	-39%
C/C=C(\C)C(=O)Nc1cccc(C2=NOC3(C2)C[C@@H](C(N)=O)N(C(=O)/C(C)=C/C)C3)c1 (some centres undefined)	8%	-41%[59 µM]	0%	47%	-9%	-13%
CCN(CC)S(=O)(=O)c1cc(OC)ccc1N=Nc1ccc(O)c2ncccc12	2%	8.9µM*	/	?	13µM*	20µM*
Oc1ccc(/C=N/N2CCCCC2)cc1O	50µM*	-10%[2.33 µM]	/	?	?	?
COc1ccc(N2CCN(c3oc(-c4ccccc4OC)nc3C#N)CC2)cc1	-15%	2.5µM*	3%	?	13µM*	8.9µM*
COc1ccc(S(=O)(=O)N2CCC(Oc3ccc(-n4cnnn4)cc3)CC2)cc1OC	/	-4%[59 µM]	5%	1%	-20%	-1%
O=C(COc1ccccc1F)Nc1ccc(S(=O)(=O)Nc2nccs2)cc1	12%	16%	7%	26%	-12%	-18%
CCN(CC)c1ccc(C=Nc2ccc(N(C)C)cc2)c(O)c1	50µM*	0.56µM*	12%	?	56µM*	32µM*
Cc1ccc(/C=C2/N=C(c3ccccc3)NNC2=O)cc1	21%	14µM*	7%	12%	-34%	-20%
CCc1ccc2[nH]c(=O)c(CN(Cc3cccs3)Cc3nnnn3Cc3ccccc3)cc2c1	/	/	2%	13%[57 µM]	-27%[57.1 µM]	/
Cc1ccc(NC(=O)c2noc3c2CCC3)cc1C	7%	?	/	50µM*	40µM*	45µM*
O=C(C1COc2cc(S(=O)(=O)Nc3ccc(Cl)cc3)ccc2O1)N1CCCC1 (centres undefined)	/	-36%[59 µM]	-1%	22%	-19%	?
Cc1cccc(NC(=O)c2ccc([N+](=O)[O-])s2)n1	6%	13%[59 µM]	5%	40%	6%	?
O=C(NCc1ccc(Cl)cc1)C(=O)Nc1nccs1	-9%	50µM*	5%	21%	-8%[11.4 µM]	-13%
SMILES	Sfp inh	G9a inh	TDP1 block	HP1b binding inh	JMJD2A Tudor inh	BAZ2B inh
CC(C)n1cnc2cc(NCc3nc4ccccc4n3C)ccc21	-3%	45µM*	3%	10%	?	?
COC(=O)c1ccccc1OCCOCCOc1cccc2cccnc12	-20%	5%[59 µM]	-8%	?	-30%[57.1 µM]	-32%
O=C(Nc1nccs1)c1ccc(Cl)nc1	16%	?	/	37%	-5%	-6%
O=C(O)c1ccc(NC(=S)NC(=O)c2ccc(-c3ccccc3)cc2)cc1	?	18µM*	/	?	?	?
CCn1c(Cc2ccccc2)n[nH]c1=S	-18%	?	/	31%	?	-18%
COc1ccc(OC)c(-c2cc(C(=O)NC(C)c3ccccc3)no2)c1 (centres undefined)	/	2%[59 µM]	3%	24%	-16%	0%
Cc1snc(SCc2ccc(F)cc2)c1C#N	-5%	49%	/	133%	109%	6%
COc1ccc(-n2nc(C(=O)NCC(=O)N3CCOCC3)c3ccccc3c2=O)c(OC)c1	12%	13%	3%	-18%	-6%	4%
CCOc1ccc(C2C(C(=O)Nc3ccccc3)=C(C)Nc3nc(-c4ccccc4)nn32)cc1OC (centres undefined)	/	19%[59 µM]	/	15%	-18%	3%
Cc1nc(CSc2nsc(/C=C/N(C)C)c2C#N)cs1	?	20µM*	9%	?	?	40µM*
Clc1cccc(CNc2nc(-c3cccnc3)nc3ccccc23)c1	-29%	45µM*	3%	-14%	?	?
Cc1nnc(SCC(=O)NC(=O)NCCC(C)C)s1	10%	6%	3%	22%	-5%	/
Cc1cc(C)nc(SCC(=O)O)n1	19%	-14%	1%	37%	-14%	-107%
O=C(NCC1COc2ccccc2O1)c1cc(S(=O)(=O)N2CCOCC2)ccc1F (centres undefined)	/	22µM*	-8%	20%	-14%	4%
O=C1CSc2ccc(C(=O)Nc3cccc(S(=O)(=O)Nc4ccc(Br)cc4)c3)cc2N1	35µM*	?	5%	-24%	?	?
CCCn1c(N)c(C(=O)COC(=O)CCNS(=O)(=O)c2ccccc2F)c(=O)[nH]c1=O	/	12%[12.7 µM]	/	10%	-2%	0%
CC(C)(C)C1CCC(=NNC(=O)CC(=O)NCc2ccccc2)CC1 (centres undefined)	-5%	?	5%	41%	-1%	5%

Screening data from PubChem BioAssay.
